Source: PubChem BioAssay (NCI)
This is part of a sample that, as a whole, favours compounds with a hit. Of some 83,000 tested, about 20% had one in any assay.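 Plates (96-well) were seeded with cells, treated with compound at one concentration, and incubated for 48 hours before percent growth was determined.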 Values without a mark were called inactive. Calls of active or inactive are those of the source. Rule for the calls: active = growth percent below 10; inactive = the rest.

What was measured:
Assay in all cases: NCI-60 one-dose screen, 48 h (100 = growth as untreated, 0 = no growth, -100 = all killed)
Conditions in all cases: 10 µM unless noted
NCI-H23 lung = tested on: NCI-H23 lung
NCI-H226 lung = tested on: NCI-H226 lung
NCI-H322M lung = tested on: NCI-H322M lung
HOP-62 NSCLC = tested on: HOP-62 NSCLC
NCI-H460 lung = tested on: NCI-H460 lung
NCI-H522 lung = tested on: NCI-H522 lung
A549/ATCC NSCLC = tested on: A549/ATCC NSCLC
786-0 renal = tested on: 786-0 renal
COLO 205 colon = tested on: COLO 205 colon
DU-145 prostate = tested on: DU-145 prostate
K-562 leukemia = tested on: K-562 leukemia
MALME-3M melanoma = tested on: MALME-3M melanoma
MDA-MB-231 breast = tested on: MDA-MB-231 breast
RXF 393 renal = tested on: RXF 393 renal
SF-268 CNS = tested on: SF-268 CNS
SF-539 CNS = tested on: SF-539 CNS
UACC-257 melanoma = tested on: UACC-257 melanoma
M14 melanoma = tested on: M14 melanoma
HCT-15 colon = tested on: HCT-15 colon
SF-295 CNS = tested on: SF-295 CNS

Structure (SMILES)	growth (NCI-H23 lung)	growth (NCI-H226 lung)	growth (NCI-H322M lung)	growth (HOP-62 NSCLC)	growth (NCI-H460 lung)	growth (NCI-H522 lung)	growth (A549/ATCC NSCLC)	growth (786-0 renal)	growth (COLO 205 colon)	growth (DU-145 prostate)	growth (K-562 leukemia)	growth (MALME-3M melanoma)	growth (MDA-MB-231 breast)	growth (RXF 393 renal)	growth (SF-268 CNS)	growth (SF-539 CNS)	growth (UACC-257 melanoma)	growth (M14 melanoma)	growth (HCT-15 colon)	growth (SF-295 CNS)
Nc1ccc2c(c1)/C(=N/O)c1cc([N+](=O)[O-])ccc1-2	71.5%	76.3%	42%	91.7%	27.3%	55.1%	49.2%	63.1%	104%	46.4%	22.9%	57.9%	91.7%	85%	62.6%	60.1%	81%	49.4%	61.2%	
CCN1C(=O)c2ccc3c4c(ccc(c24)C1=O)C(=O)N(CCCNCc1ccccc1OC)C3=O	-42.7% (active)	-36.6% (active)	-31.6% (active)	-36.8% (active)	-57.8% (active)	-87.1% (active)	-58.1% (active)	-51.5% (active)	-81.5% (active)	-87.4% (active)	-36% (active)	-87.6% (active)	2.92% (active)		-15.5% (active)	-96.4% (active)	-88.6% (active)	-92.8% (active)	-78.3% (active)	-69.8% (active)
COc1ccc(-c2cnnn2-c2cc(OC)c3c(c2)OCO3)cc1	26.6%	88.4%	42.8%	30.2%	11.2%	-45.2% (active)	18.3%	42.3%	-80.4% (active)	12.8%	0.651% (active)	34.4%	4.19% (active)	10%	29.9%	-15.2% (active)	59.7%	10.6%	14.8%	
Clc1ccc2nc(Cl)c3ccccc3c2c1	84.6%	71.7%	37.6%	58.3%	-1.38% (active)	75.7%	28.7%	46.8%	78.3%	62.9%	88%	67.2%	74.9%	59.6%	76.3%	63.8%	93.1%	99.9%	91.4%	
Cc1cc(NCCCNc2ccnc3cc(Cl)ccc23)nc(N2CCN(C)CC2)n1	95.1%	75.3%	56.4%	62.7%	24.1%	4.29% (active)	70.5%	78.7%	48.1%	78.2%	8.07% (active)	59.2%	53.8%		70.7%	-18.8% (active)	50.4%	25.7%	43.6%	61%
CC/C=C\C=C/C(=O)N/C=C/CC1Cc2cccc(O)c2C(=O)O1 (configuration not stated)	77.1%	110%	119%	65.5%	130%	55.2%	84.8%	81.5%	94.2%	76.4%	25.9%	98.8%	64.3%		119%	38.3%	86.7%	44.2%	80.3%	262%
C/C(=C\CCc1ccsc1)CC/C=C(\C)CCCN1CCC(CO)CC1	61.4%	63.4%	76.2%	62.1%	-46.3% (active)	27.7%	36.6%	5.43% (active)	-54.9% (active)	64.5%	-51.4% (active)	-66.9% (active)	19.6%		60.6%	9.87% (active)	-32.4% (active)	-47.4% (active)		7.65% (active)
COc1cc(/C=C2\CCC/C(=C\c3ccc(OCC4CO4)c(OC)c3)C2=O)ccc1OCC1CO1 (configuration not stated)	57.8%	86.2%	85.1%	28.9%	8.96% (active)	24.3%	21.3%	65.2%	33.8%	7.14% (active)	-3.49% (active)	26.2%	13.1%	4.7% (active)	1.73% (active)	25.2%	35.1%	2.79% (active)	14.4%	
COc1ccc2c(c1)/C(=C\c1c[nH]c3ccc(F)cc13)C(=O)N2	81.4%	92.6%	75.9%	88.8%	87.7%	80%	70%	96.5%	103%	84%	62.5%	120%	106%	95.4%		91.8%	108%	105%	66%	100%
CC1=CC(=O)C(C(C)=Nc2ccccc2Cl)C(=O)O1 (configuration not stated)	142%	104%	121%	109%	109%	121%	116%	114%	129%	110%	105%	123%	105%		101%	101%	-17.3% (active)	107%	105%	121%
CSc1nnc(C2=CC(=O)c3ccccc3C2=O)n1-c1ccccc1	83.9%	85.5%	91.1%	100%	83.6%	64.5%	76.3%	95.2%	110%	104%	-0.209% (active)	84.9%	93.2%		92%	98.1%	86.7%	92%	95.3%	85.8%
COc1cc(/C=C/C(=O)c2ccc(F)cc2)ccc1OCCCCCOc1cc2c(cc1OC)C(=O)N1CCCC1C=N2 (configuration not stated)	-32.6% (active)	-49.7% (active)	-2.96% (active)	-34.8% (active)	3.88% (active)	-59.9% (active)	4.95% (active)	-43.3% (active)	-72% (active)	-13.1% (active)	-6.46% (active)	-77.6% (active)	-33% (active)		-29.9% (active)	-67.1% (active)	8.38% (active)	-70% (active)	-3.47% (active)	72.2%
C[N+]1(CCC[N+]2(C)C[C@@H]3[C@H](C2)[C@@H]2C=C[C@H]3C2)CCOCC1 (some centres not stated)	105%	110%	106%	94.3%	116%	106%	111%	109%	104%	140%	110%		104%	121%	115%	100%	112%	108%	91.4%	113%
CN1CCN(CC(=O)Nc2nc3c(s2)Nc2cc(Cl)c(Cl)cc2NC3=O)CC1	106%	96.1%	94.1%	98.3%	104%	77%	95.9%	99.2%	107%	117%	81.3%	107%	123%		111%	107%	87.9%	105%	104%	108%
CC(=O)NC1(C(=O)O)CCCC1	133%	113%	130%	117%	109%	103%	126%	110%	125%	126%	96.6%	135%	119%		111%	104%	100%	110%	112%	110%
COc1ccc(/C(=C2\O[C@@H]([C@H](O)CO)[C@H]3OC(C)(C)O[C@@H]23)c2cc(OC)c(OC)c(OC)c2)cc1O	89.8%	110%	109%	88.4%	107%	57.5%	89.4%	94.3%	126%	87.1%	12.6%	75.7%	97%		71.1%	68.2%	97.9%	47.7%	62.2%	92.5%
C/C(=C\CCc1ccsc1)CC/C=C(\C)CCCN1CCN(CCO)CC1	62.2%	67.7%	71.8%	69.1%	14.6%	71.5%	44.8%	32.8%	-9.2% (active)	76.4%	-27.4% (active)	-14.4% (active)	27%		71.7%	57.8%	11.4%	14.2%	-22.2% (active)	35.9%
